For 26 molecules, outcome and AC50 results are on record in PubChem BioAssay (EPA / NIEHS).

As usually defined, the AC50 is the concentration at which the activity in the assay is half-maximal.

Molecules are shown by their SMILES. Results filed as inconclusive are left out. Active and inactive are the calls of the source. The calls were made as follows: active = hit-call score of the fitted dose curve at least 0.9, where 1 is the maximum; inconclusive = response in the unintended direction; inactive = score below 0.9.

Estrogen receptor (Homo sapiens), sequence (P03372 whole entry, looked up, the tested form may be a part): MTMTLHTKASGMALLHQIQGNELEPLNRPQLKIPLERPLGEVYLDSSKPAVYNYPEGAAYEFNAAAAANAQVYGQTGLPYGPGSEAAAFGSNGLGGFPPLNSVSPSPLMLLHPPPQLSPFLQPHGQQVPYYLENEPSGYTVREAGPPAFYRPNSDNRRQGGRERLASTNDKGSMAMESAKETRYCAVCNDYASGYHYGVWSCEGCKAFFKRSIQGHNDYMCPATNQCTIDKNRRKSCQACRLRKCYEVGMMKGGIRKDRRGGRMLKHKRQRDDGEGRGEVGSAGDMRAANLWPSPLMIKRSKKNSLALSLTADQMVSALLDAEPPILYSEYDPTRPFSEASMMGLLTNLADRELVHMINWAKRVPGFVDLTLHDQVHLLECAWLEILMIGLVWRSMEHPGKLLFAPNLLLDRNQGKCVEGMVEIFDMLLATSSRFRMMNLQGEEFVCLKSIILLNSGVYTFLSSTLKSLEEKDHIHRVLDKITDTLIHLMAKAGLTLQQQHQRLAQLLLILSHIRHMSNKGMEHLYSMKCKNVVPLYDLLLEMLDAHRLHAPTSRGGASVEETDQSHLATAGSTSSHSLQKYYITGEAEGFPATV

The target in this experiment is Estrogen receptor (Homo sapiens) (UniProt P03372). Nature of the experiment: OT_ER_ERaERa_0480: Odyssey Thera (OT) 8-hour HEK293T Protein-Complementation Assay for Estrogen Receptor-alpha/-alpha Homodimer (AID 2283351).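 Also: rise in fluorescence from reassembled reporter fragments on ERα LBD homodimer in nucleus or whole cell.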 As to the method:
OT_ER_ERaERa_0480 is a cell-based assay that uses HEK293T, a human kidney cell line, with measurements taken at 8 hours after chemical dosing in a 384-well plate.OT_ER_ERaERa_0480 is one of one assay component(s) measured or calculated from the OT_ER_ERaERa_0480 assay. It is designed to make measurements of protein fragment complementation, a form of binding reporter, as detected with fluorescence intensity signals by Protein-fragment Complementation technology.Data from the assay component OT_ER_ERaERa_0480 was analyzed into 1 assay endpoint. This assay endpoint, OT_ER_ERaERa_0480, was analyzed in the positive analysis fitting direction relative to DMSO as the negative control and baseline of activity. Using a type of binding reporter, measures of receptor for gain-of-signal activity can be used to understand the binding at the pathway-level as they relate to the gene ESR1. Furthermore, this assay endpoint can be referred to as a primary readout, because the performed assay has only produced 1 assay endpoint. To generalize the intended target to other relatable targets, this assay endpoint is annotated to the nuclear receptor intended target family, where the subfamily is steroidal.
Protein-fragment complementation assay, or PCA, is a method for the identification and quantification of protein-protein interactions. In the PCA, the proteins of interest ("bait" and "prey") are each covalently linked to fragments of a third protein (e.g. DHFR, which acts as a "reporter"). Interaction between the bait and the prey proteins brings the fragments of the reporter protein in close proximity to allow them to form a functional reporter protein whose activity can be measured. The OT ER alpha / ER alpha assay is a homodimer PCA of the ligand binding domain (amino acids 310-547) of human ER alpha stably expressed in HEK293T cells. […] Fluorescent signal in the basal state of the assay is very low and is primarily punctuate and cytoplasmic. Modulation of this assay is quantified as an increase in mean fluorescence intensity in the nucleus (for agonists) or in the nucleus and cytoplasm (antagonists) relative to vehicle controls, and can be quantified on a high content imaging device or a laser scanning cytometer. The latter instrument is favored for this assay because of the rapid mode of data acquisition, the ability to acquire data from the entire cell population in a well (as opposed to a fraction of the well on the high content devices) and the larger dynamic range typically achieved with this instrument. To assess sensitivity of the ER alpha/ER alpha LBD assay to ligand, cells were treated with the ER agonist 17 beta-estradiol (E2) in 10-point concentration- response format for 8 hours and monitored response on a laser scanning plate cytometer (Acumen eX3; TTP Lab Tech).
In the case of `O=C1C=CC(=O)N1c1ccccc1`, the molecule was called inactive.
On the same count and under the same terms, to `CC(C)Nc1ccc(NC(C)C)c2c1C(=O)c1ccccc1C2=O` belongs “inactive”; to `CCCCCCCCn1sc(Cl)c(Cl)c1=O`, “inactive”.
As to `CCN=c1cc2oc3cc(NCC)c(C)cc3c(-c3ccccc3C(=O)OCC)c-2cc1C`, the AC50 is 12.2 µM (active).
Consider `COCCOCCC[Si](C)(O[Si](C)(C)C)O[Si](C)(C)C`, for which the molecule was called inactive.
In the case of `CCN=C1C=CC(=C(c2ccc(N(CC)CC)cc2)c2ccc(N(CC)CC)cc2)c2ccccc21`, the outcome was inactive.
As to `CCCCOC(=O)[C@H](C)O`, the call was inactive.
Still for that read-out and setting: the entry for `Cc1ccc(O)c(-n2nc3ccccc3n2)c1` is “inactive”; for `CC(=O)CCC(C)C` it is “inactive”.
The same measure, in the same setting: the entry for `CCCCOC(=O)C(C)O` (stereo unspecified) is “inactive”; for `Cc1ccc([N+](=O)[O-])c(C)c1` it is “inactive”.
On to `O=C(c1ccccc1)c1ccc(O)cc1O`, for which the AC50 is 22.7 µM (active).
Regarding `CCCCC(CC)COC(=O)c1ccc(N(C)C)cc1` (stereo unspecified), the molecule was classed as inactive.
Still for that read-out and setting: the entry for `CC(C)(C)c1cc(Cc2cc(C(C)(C)C)c(O)c(C(C)(C)C)c2)cc(C(C)(C)C)c1O` is “inactive”; for `CCCCCCCC/C=C\CCCCCCCC(=O)OCC(O)CO` (stereo unspecified) it is “inactive”; for `CCCCCCCCCCCCCC[P+](CCCC)(CCCC)CCCC` it is “inactive”.
Still for that read-out and setting: the entry for `CCCCCCCCCCCCC[N+](C)(C)Cc1ccccc1` is “inactive”.
Consider `CCC(Cc1c(I)cc(I)c(N)c1I)C(=O)O` (stereo unspecified), for which the AC50 is 66.3 µM (active).
For the molecule `F[Si-2](F)(F)(F)(F)F`, the result was inactive.
For `CCOC(=O)C1CC(=O)C(=C(O)C2CC2)C(=O)C1` (stereo unspecified), the molecule was called inactive.
The same measure, in the same setting: to `CCOC(OCC)OCC` belongs “inactive”.
Still for that read-out and setting: the entry for `OCC1CCCO1` (stereo unspecified) is “inactive”; for `CCc1cc(Cc2cc(CC)c(N)c(CC)c2)cc(CC)c1N` it is “inactive”; for `N#Cc1ccccc1O` it is “inactive”.
On to `CC(C)OC=O`, for which the molecule was classed as inactive.
The same measure, in the same setting: to `CCCCCCCCCc1ccc(OCCO)cc1` belongs “inactive”.
